In the library only some 9.4% were active in any assay of this set; here they are far more common.
Pf growth 48h: P. falciparum growth inhibition at 48 hours (one generation) | P. falciparum luciferase growth in erythrocytes, 48 h | Potency, µM (doses to about 28.7 µM), usual class: inhibitors | 310,000 compounds, 5.9% hits
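Parasite viability was followed by luminescence of a genomically integrated firefly luciferase. Cultures held 0.1% parasitemia at 2% hematocrit (final), incubated under 5% CO2 at 37 C.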
AMA1 RON2 block: inhibitors of Plasmodium falciparum AMA1-RON2 interaction. AlphaScreen AMA1-biotinylated RON2 peptide binding. Potency, µM (titrated, usually from 58.2 µM), usual class: inhibitors. 360,000 compounds, 0.2% hits. AID 720542; further: nearly all actives have a fitted effect of over 45% in size
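AMA1 (3D7) with his tag at 25 nM final met compounds first, then biotinylated RON2 peptide at 25 nM; detection used donor plus acceptor beads, 10 µg/mL apiece, read by AlphaScreen after 30 min at room temperature.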
SARS PLP yeast: blocks SARS-CoV papain-like protease in a yeast assay; S. cerevisiae expressing SARS-CoV PLpro, growth rescue; Potency, µM (titrated, usually from 32.9 µM), most hits filed as activators; 330,000 compounds, 0.19% hits; AID 485353; calls by dose curve; further: nearly all actives have a fitted effect of over 55% in size
Pf growth 96h: P. falciparum growth inhibition at 96 hours | P. falciparum luciferase reporter growth, 96 h | Potency, µM (highest dose often 28.7 µM), hits mostly inhibitors | 320,000 compounds, 6.9% hits | AID 504834
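P. falciparum expressing integrated firefly luciferase grown in erythrocytes (2% hematocrit, 0.05% parasitemia final) with compounds for 96 hours at 37 C, 5% CO2. Growth inhibition read as loss of luminescence after adding luciferase detection reagent.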
Numbers stand for hits; . = inactive; ? = inconclusive; / = no result given; [ ] = another dose, or the depositor's remark. Unless noted, the call rests on the fitted dose curve; in most records, active means well fitted curve in the direction sought with a large enough effect; inconclusive means small, poorly fitted or top-dose-only effect, or another doubt; inactive means no such curve, though single readings can be large; an effect the other way counts as inactive or inconclusive.

SMILES	Pf growth 48h	AMA1 RON2 block	SARS PLP yeast	Pf growth 96h
O=C(CN1C(=O)S/C(=C\c2ccccc2)C1=O)NC1CCS(=O)(=O)C1 (centres undefined)	.	.	.	.
COC(=O)C1CCN(C(=O)COc2ccc(N(C)S(=O)(=O)c3ccc(C)cc3)cc2)CC1	13.1µM	.[11.6 µM]	.	?
c1ccc2c(c1)ccc1ccccc12	/	.	.	/
O=C(Cc1n[nH]c(=O)c2ccccc12)OCC(=O)c1ccc(F)c(F)c1	.	.	.	.
CCOc1ccccc1NC(=O)C(=O)N/N=C/c1cc(Br)ccc1O	2.3µM	.	.	.
COc1ccc2nc(-c3ccccc3)cc(C(=O)OCC(=O)N3CC(C)OC(C)C3)c2c1 (centres undefined)	12µM	.	.	?
COc1ccc(S(=O)(=O)N2CCOCC2)cc1NC(=O)CN(C)Cc1c(F)cccc1Cl	7.38µM	.	.	?
OCCC1CN(Cc2cccnc2)CCN1CCc1ccccc1 (centres undefined)	.	.	.	9.3µM
CCOc1ccccc1NC(=O)[C@@H](NC(=O)c1cccc(S(=O)(=O)N2CCOCC2)c1)C(C)C	13.1µM	.	.	?
COc1nc(SC)nc(Cl)c1Cc1ccc(OC(C)C)cc1	.	.	.	1.04µM
CCc1cc(CNC(=O)CC2C(=O)NCCN2Cc2ccc(-c3ccccc3)cc2)on1 (centres undefined)	.	.	.	2.1µM
O=C1c2ccccc2NC(c2c(Cl)cccc2Cl)N1Cc1ccccc1 (centres undefined)	13µM	.	.	.
c1ccc2c(c1)CCCn1nnnc1-2	.	.	.	.
Cc1ccc(CC(CC(=O)Nc2cccc(C(F)(F)F)c2)C(=O)O)cc1 (centres undefined)	.	.	.	14.7µM
CCOc1cccc(NCc2cc3c(C(C)(C)C)nn(-c4ccccc4)c3[nH]c2=O)c1	?	.	.	/
CC1CCCN(S(=O)(=O)c2cccc(-c3cn4cccnc4n3)c2)C1 (centres undefined)	.	.	.	?
O=C(CSCc1ccc(F)cc1)Nc1ccc(F)cc1	.	.	.	6.57µM
CN(C)c1ccc(/C=N/NC2=NS(=O)(=O)c3ccccc32)cc1	?	.	.	.
O=c1[nH]c(C2CCCN(S(=O)(=O)c3ccccc3F)C2)nc2c1nnn2Cc1ccccc1Cl (centres undefined)	?	.	.	12µM
CC(=O)Nc1cc2c(cc1NC(=O)Cn1nc(-c3ccc4c(c3)OCCO4)ccc1=O)OCCO2	/	.	.	9.3µM
Cc1ccc2c(c1)N(C)/C(=C/c1cccc[n+]1CCO)S2	1.85µM	.	.	.
COc1ccc(C(=O)c2ccccc2)cc1	.	.	.	?
CCCCCc1cc(O)c2c(c1)OC(C)(C)C1CC=C(C)CC21 (centres undefined)	2.4µM	/	/	3µM
Cc1ccc(C)c(N2CCN(C(=O)C34CC5CC(C3)CC(n3nnc(C)n3)(C5)C4)CC2)c1	10µM	.	.	?
Brc1ccc(/C=N/Nc2nc3ccccc3o2)cc1	.	.	.	?
SMILES	Pf growth 48h	AMA1 RON2 block	SARS PLP yeast	Pf growth 96h
COc1ccc(N/C(N)=N/c2nc(C)cc(C)n2)c(OC)c1	.	.	.	.
O=C(NCCC(=O)N1CCN(c2cccc(Cl)c2)CC1)c1ccc(Br)cc1	?	.[11.6 µM]	.	.
CC(C)Sc1nc2c([nH]1)c(=N)ncn2Cc1ccccc1	?	.	.	?
COP(=O)(OC)C(Nc1cc(Cl)cc(Cl)c1)c1cccc(O)c1 (centres undefined)	.	.	.	.
O=[N+]([O-])c1ccc(S(=O)(=O)N2CCN(c3ccccn3)CC2)cc1	/	.	/	/
CN(C)N1C(=O)CC(NNC(=O)c2ccncc2)C1=O (centres undefined)	.	.	.	.
CC(O)CNc1nc2sc3c(c2c(=O)n1CCc1ccccc1)CCCCC3 (centres undefined)	12µM	.	.	.
Cc1ccc(NC(=O)NCCN2CCN(C(=O)Nc3ccc(C)cc3)CC2)cc1	?	.	.	?
CCCCCC[C@@H](O)C/C=C\CCCCCCCC(=O)O	.	/	/	.
O=S(=O)(c1ccccc1)N1CCN=C1SCc1ccc(Cl)c(Cl)c1	?	.	.	?
O=C1c2ccccc2C(=O)c2ccccc21	?	/	/	15µM
Cc1ccc(NC(=O)/C=C/c2ccc([N+](=O)[O-])s2)cc1	?	.	.	?
COc1ccc(Cn2nnnc2C(c2cc3ccc(OC)cc3[nH]c2=O)N2CCC(C)CC2)cc1 (centres undefined)	/	.	.	9.28µM
CC(OC(=O)c1ccc(NC(=O)CC#N)cc1)C(=O)NCCC1=CCCCC1 (centres undefined)	9.3µM	.	.	10µM
Nc1c(Cl)cc(C2=NCCn3nc4ccccc4c32)cc1Cl	?	.	.	?
CCSc1nnc(NC(=O)c2csc(C)c2)s1	.	.	.	/
O=C(O)c1ccc(/C=C2\COc3ccccc3C2=O)cc1	.	.	.	.
COc1cccc(OCC(=O)Nc2cc(Cl)ccc2Oc2ccccc2)c1	?	.	.	?
O=C(CC12CC3CC(CC(C3)C1)C2)NC(=S)NCc1ccco1	13.1µM	.	.	?
CN(Cc1ccccc1)S(=O)(=O)c1ccc(OCC(=O)NCc2ccncc2)cc1	4.65µM	.	.	.
O=S(=O)(NN1CCOCC1)c1cc(Cl)cc(Cl)c1O	.	.	.	1.7µM
CCCCCn1c(N)c(-c2nc3ccccc3s2)c2c([N+](=O)[O-])nn(C)c(=O)c21	?	.	.	5.2µM
O=C(CSc1nc2ccccc2s1)N1c2ccccc2Sc2ccccc21	?	.	.	.
S=c1nc2ccccc2c2nc(-c3ccccc3)[nH]n12	4.65µM	.	.	.
CS(=O)(=O)c1nc(-c2cccs2)cc(C(F)(F)F)n1	.	/	.	13µM
SMILES	Pf growth 48h	AMA1 RON2 block	SARS PLP yeast	Pf growth 96h
Clc1ccc(-c2nc(N3CCOCC3)nc3ccccc23)cc1	.	.	.	.
Cn1c(-c2cc(Cl)ccc2O)nc2c1c(=O)[nH]c(=O)n2Cc1ccccc1	?	.	.	10µM
COc1cccc(CNc2ncc(C(=O)Nc3cc(OC)c(OC)c(OC)c3)c(C)n2)c1	10.4µM	.	.	?
CCOC(=O)N1CCN(C(=O)C(NC(=O)c2ccc(C(C)(C)C)cc2)C(C)C)CC1 (centres undefined)	9.3µM	.	.	?
COc1ccc(C(O)C(CN2CCOCC2)c2ccccc2)cc1 (centres undefined)	?	.	.	9.28µM
COc1ccc(Cl)cc1NC(=O)C(C)NC(c1ccccc1)c1ccccc1 (centres undefined)	13.1µM	.	.	2.94µM
Cc1ccc(C(=O)N2CCn3c(C)ccc3C2C)cc1 (centres undefined)	?	.	.	.
CN(C)c1cccc2c1C(=O)c1ccccc1C2=O	.	11µM	.	.

Bioassay records deposited in PubChem BioAssay by National Center for Advancing Translational Sciences (NCATS).
